D1 ag = agonists of human D1 dopamine receptor | P21728 | HEK293 T-REx D1 cells, calcium flux, agonist mode | activation, % at 2 µM | 1% of 360,000 active | AID 504660; in the data active = activation above about 30%
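Tetracycline-induced HEK293 TREx D1 cells, force-coupled to calcium signalling, were dye-loaded with a no-wash calcium kit. Compound was pin-added after a 10 s baseline. Fluorescence was read kinetically at 1 cycle/s for 180 s, with calcium rises flagged as agonism.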
D1 potentiator = enhances dopamine response at the human D1 receptor; 0.036% of 360,000 active; HEK293 TREx D1 cells, calcium flux, dopamine EC20 potentiation; potentiation, % at 10 µM; P21728; in the data active = potentiation above about 30%
D1 antag = antagonists of human D1 dopamine receptor | HEK293 TREx D1 cells, calcium flux, dopamine EC80; active compounds read low | activity change, negative = inhibition, % at 10 µM | 3.2% of 360,000 active | AID 504652; in the data active = activity change below about -30%
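Using tetracycline-induced force-coupled D1 Hek293 cells and a calcium dye, signals were followed for 180 s after compound, then for 180 s after EC80 dopamine, to detect inhibitors.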
DRD3 agonist = activates the human D3 dopamine receptor; P35462; D3R DiscoveRx beta-arrestin cells, luminescence, 90 min; max activation, %; 0.58% of 410,000 active; AID 652048; in the data active = max activation above about 30%
Target sequence (P35462 whole entry, looked up): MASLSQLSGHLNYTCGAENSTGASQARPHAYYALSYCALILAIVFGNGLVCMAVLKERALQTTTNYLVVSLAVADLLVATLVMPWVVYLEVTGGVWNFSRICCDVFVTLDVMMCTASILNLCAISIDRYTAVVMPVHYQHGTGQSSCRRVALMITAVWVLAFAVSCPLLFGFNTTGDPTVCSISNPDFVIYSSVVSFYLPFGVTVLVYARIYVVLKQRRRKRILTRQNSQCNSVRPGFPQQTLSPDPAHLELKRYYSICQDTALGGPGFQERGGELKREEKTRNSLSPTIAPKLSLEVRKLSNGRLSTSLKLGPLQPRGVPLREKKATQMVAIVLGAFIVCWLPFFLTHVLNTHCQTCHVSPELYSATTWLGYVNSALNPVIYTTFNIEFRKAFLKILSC
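Cells at 1500/well, incubated overnight, then treated with pinned compounds (dopamine as control) for 90 min at 37 degrees C. DiscoveRx reagent added for 30 - 60 minutes at room temperature; luminescence read.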
DRD3 antagonist = D3 dopamine receptor (human) antagonism; 2.5% of 360,000 active; P35462; max response, negative = inhibition, %; D3R cells, DiscoveRx beta-arrestin luminescence, antagonist mode; active compounds read low; in the data active = max response below about -50%
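Cells plated overnight at 1500 cells/well, then exposed to library compounds with dopamine controls for 90 minutes at 37 degrees C. DiscoveRx reagent added for 30–60 minutes at room temperature; luminescence read, quantitative HTS format.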
Hits are given with their value; ! = a repeat was not active. Compounds with a hit are over-represented: about 6.1% of the library has one in this group of screens.

Results for CC(CCN1CCC(CN2C(=S)NCC2Cc2ccccc2)CC1)c1ccccc1 (stereo unspecified) ?
DRD3 agonist: inactive; DRD3 antagonist: -63

What do the screens show for `O=C(COC(=O)c1ccccc1NS(=O)(=O)c1cccs1)NCC12CC3CC(CC(C3)C1)C2`?
D1 ag: inactive; D1 potentiator: inactive; D1 antag: inactive; DRD3 agonist: inactive; DRD3 antagonist: inactive

Results for CCc1ccc2c(CN3CCN(S(=O)(=O)c4ccccc4F)CC3)cc(=O)oc2c1 ?
DRD3 agonist: inactive; DRD3 antagonist: inactive

Results for Cc1cc(C)cc(-n2c(SCC(N)=O)nc3c(oc4ccccc43)c2=O)c1 ?
D1 ag: inactive; D1 potentiator: inactive; D1 antag: inactive; DRD3 agonist: inactive

Results for CCOC(=O)C1CCCN(Cc2ccc(OC)c(OCc3ccccc3)c2)C1 (stereo unspecified) ?
D1 ag: inactive; D1 potentiator: inactive; D1 antag: inactive; DRD3 agonist: inactive; DRD3 antagonist: -84

What do the screens show for `O=C(/C=C/c1ccc(S(=O)(=O)N2CCOCC2)cc1)N(CCO)Cc1ccccc1`?
D1 ag: inactive; D1 potentiator: inactive; D1 antag: inactive; DRD3 agonist: inactive; DRD3 antagonist: inactive

How did CCC(=O)O[C@]1(C(=O)CCl)[C@@H](C)C[C@H]2[C@@H]3C[C@H](F)C4=CC(=O)C=C[C@]4(C)[C@@]3(F)[C@@H](O)C[C@@]21C do in these assays?
DRD3 agonist: inactive

Results for Cc1cc(C)c2c(C)c(C(=O)N3CCC(c4nc5ccccc5s4)CC3)oc2c1 ?
D1 ag: inactive; D1 potentiator: inactive; D1 antag: inactive; DRD3 agonist: inactive

How did Cc1ccc2nc(-c3cc(NC(=O)/C=C/c4ccccc4)ccc3Cl)oc2c1 do in these assays?
D1 ag: inactive; D1 potentiator: inactive; D1 antag: inactive; DRD3 agonist: inactive

What do the screens show for `Cc1cc(NC(=O)c2cc(-c3ccc(Br)cc3)on2)nn1Cc1ccc(Cl)cc1`?
D1 ag: inactive; D1 potentiator: inactive; D1 antag: inactive; DRD3 agonist: inactive

Results for CC(/C=C\c1cccnc1)=C/C(=O)O ?
D1 ag: inactive; D1 potentiator: inactive; D1 antag: -62.0!; DRD3 agonist: inactive; DRD3 antagonist: inactive

Results for CCN(c1ccccc1)S(=O)(=O)c1ccc(NC(=O)c2nc(S(C)(=O)=O)ncc2Cl)cc1 ?
D1 ag: inactive; D1 potentiator: inactive; D1 antag: -34; DRD3 agonist: inactive; DRD3 antagonist: -93

What do the screens show for `COC(=O)c1ccc(C2c3[nH]c4ccccc4c3C[C@H]3C(=O)N(C4CCN(Cc5ccccc5)CC4)CC(=O)N23)cc1` (stereo partly specified)?
D1 ag: inactive; D1 potentiator: inactive; D1 antag: inactive; DRD3 agonist: inactive; DRD3 antagonist: -61

What do the screens show for `CCN(CC)S(=O)(=O)c1cccc(S(=O)(=O)N2CCCCC2)c1`?
D1 ag: inactive; D1 potentiator: inactive; D1 antag: -33; DRD3 agonist: inactive; DRD3 antagonist: inactive

What do the screens show for `Cc1ccccc1NCc1cccn1-c1nnc(N2CCC(C)CC2)s1`?
D1 ag: inactive; D1 potentiator: inactive; D1 antag: inactive; DRD3 agonist: inactive

How did O=C(NC1CCCC1)C(c1ccncc1)N(C(=O)Cc1cccs1)c1ccccc1 (stereo unspecified) do in these assays?
D1 ag: inactive; D1 potentiator: inactive; D1 antag: inactive; DRD3 agonist: inactive; DRD3 antagonist: inactive

Results for COc1ccc(-c2nc(N3CCN(S(=O)(=O)c4ccccc4)CC3)c3ccccc3n2)cc1 ?
D1 ag: inactive; D1 potentiator: inactive; D1 antag: inactive

What do the screens show for `COc1ccc(OC)c(C2=NS(=O)(=O)N(C)C(C(=O)NCc3cccs3)=C2)c1`?
D1 ag: 41; D1 potentiator: inactive; D1 antag: inactive; DRD3 agonist: inactive; DRD3 antagonist: inactive

What do the screens show for `CCOc1ccccc1NC(=O)CN1C(=O)COc2ccc(S(=O)(=O)N3CCCCC3)cc21`?
D1 ag: inactive; D1 potentiator: inactive; D1 antag: inactive; DRD3 agonist: inactive

What do the screens show for `C/C(=N\NC(=O)c1ccn(C)n1)c1cccc(NC(=O)c2ccncc2)c1`?
D1 ag: inactive; D1 potentiator: inactive; D1 antag: -47; DRD3 agonist: inactive; DRD3 antagonist: inactive

Results for O=[S+]([O-])(c1ccc2ncsc2c1)N1CCN([S+](=O)([O-])c2c(F)cccc2F)CC1 ?
D1 ag: inactive; D1 potentiator: inactive; D1 antag: inactive

How did CCCCC(=O)Nc1ccc(OCc2cc(=O)n3ccc(C)cc3n2)cc1 do in these assays?
D1 ag: inactive; D1 potentiator: inactive; D1 antag: inactive; DRD3 agonist: inactive

What do the screens show for `CCOc1ccc(NC2=NCC(=O)N2CCc2ccccc2)cc1`?
D1 ag: 102; D1 potentiator: inactive; D1 antag: -65; DRD3 agonist: inactive; DRD3 antagonist: inactive

How did CCOC(=O)C1CCCN(C(=O)C2CCN(S(=O)(=O)c3cnc[nH]3)CC2)C1 (stereo unspecified) do in these assays?
D1 ag: inactive; D1 potentiator: inactive; D1 antag: -41.0; DRD3 agonist: inactive; DRD3 antagonist: inactive

How did CCC1CCCCN1Cc1cn2c(-c3ccc(Br)cc3)nnc2s1 (stereo unspecified) do in these assays?
D1 ag: inactive; D1 potentiator: inactive; D1 antag: -32; DRD3 agonist: inactive

What do the screens show for `COc1ccccc1CNC(=O)c1ccc(N2CCCC2)c(NC(=O)NCc2ccc(F)cc2)c1`?
D1 ag: inactive; D1 potentiator: inactive; D1 antag: inactive; DRD3 agonist: inactive

How did O=c1c2cc3c(cc2n(Cc2cccc(Cl)c2)c(=O)n1Cc1nc(-c2ccccc2)no1)OCO3 do in these assays?
D1 ag: inactive; D1 potentiator: inactive; D1 antag: -51.8; DRD3 agonist: inactive

How did COC(=O)c1ccc(NC(=O)N2CCC(CN3CCc4ccccc4C3)CC2)cc1 do in these assays?
D1 ag: inactive; D1 potentiator: inactive; D1 antag: inactive; DRD3 agonist: inactive

Results for O=C(NCCc1ccc(Cl)cc1)Nc1ccc(Cl)cc1 ?
D1 ag: inactive; D1 potentiator: inactive; D1 antag: -34; DRD3 agonist: inactive; DRD3 antagonist: inactive

How did CC(=O)Nc1c(NC(C)C)c2ccccc2oc1=O do in these assays?
D1 ag: inactive; D1 potentiator: inactive; D1 antag: inactive; DRD3 agonist: inactive; DRD3 antagonist: inactive

How did COc1ccc(Cl)cc1NC(=O)CCN1C(=O)c2ccccc2Sc2ncccc21 do in these assays?
D1 ag: inactive; D1 potentiator: inactive; D1 antag: inactive; DRD3 agonist: inactive

Results for CC(C)CCNC(=O)c1ccccc1SCC(=O)NC1CCCCCCC1 ?
D1 ag: inactive; D1 potentiator: inactive; D1 antag: inactive; DRD3 agonist: inactive; DRD3 antagonist: inactive
